The values that follow come from PubChem BioAssay.

Activity calls are given as the source filed them. Unless noted, no rule for the calls is given here.

The test system of assay [1] is Wnt5a (protein binding on small-molecule microarray). Kind of assay: Wnt5a binders on small-molecule microarray, primary screen, biophysical, 635/667 nm fluorescence (AID 1142).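 Also: fluorescence read at 667 nm with signal to noise per printed feature.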 To be noted: 635 nm fluorescence, higher = more signal.
A short description of assay [2]: cell viability in Huh7 cells, primary screen, cytotoxicity control for HCV replication inhibitor project, CellTiter-Glo luminescence, basal, 48 h (AID 1143).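 Also: Huh7 hepatoma cells carrying a hepatitis C replication reporter with no stimulus; test concentration not given here.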 As to conditions: Huh7 HCV replicon, higher = more signal, called active from +8 up or from −8 down. In general terms: Cellular ATP, detected with luciferase, serves as a proxy for viable cell number.
Assay [3] in a line: P. aeruginosa biofilm formation inhibitors, primary screen, PAO1 strain, BacTiter-Glo luminescence, LB-PBS (AID 1144). As to conditions: 12 h, higher = more signal.
The nature of assay [4]: CREB reporter modulators without forskolin, primary screen, cell-based, PC12, CRE-LacZ reporter, unstimulated (AID 1145). To be noted: no forskolin, luminescence, 4.5 h, higher = more signal, called active from +8 up or from −8 down.
Assay [5] in a line: CREB reporter modulators under forskolin, primary screen, cell-based, PC12, CRE-LacZ reporter, forskolin-stimulated (AID 1146).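 Also: PC12 cells with 6xCRE LacZ reporter stimulated by forskolin 10 µM; beta-galactosidase reporter signal reflecting CREB driven transcription.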 As to conditions: luminescence, 4.5 h, higher = more signal, called active from +8 up or from −8 down.
Assay [6] concerns the target Streptavidin (Streptomyces avidinii) (UniProt P22629). Kind of assay: streptavidin binders on small-molecule microarray, primary screen, artefact control for SMM compound annotation, biophysical, 635/667 nm fluorescence (AID 1147).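 Also: signal reflects streptavidin binding to arrayed compounds as a control protein.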 As to conditions: streptavidin binding, higher = more signal.
A short description of assay [7]: small-molecule binders of probe aInhba, primary screen, biochemical, small-molecule microarray, 635/667 nm fluorescence (AID 1148).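 Also: score merges 667nm spot fluorescence with signal-to-noise for antibody binding to printed compounds.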 To be noted: higher = more signal.
Assay [8] has as its target Torsin-1A (Homo sapiens) (UniProt O14656). Kind of assay: torsin A binders from cell lysate, primary screen, small-molecule microarray, wild-type, 635/667 nm (AID 1149). To be noted: COS7 hTOR1A-WT lysate, 635 nm fluorescence, higher = more signal.
Assay [9] has the same target. The assay is described as follows: small-molecule binders of mutant TOR1A in lysate, primary screen, cell lysate, small-molecule microarray, COS7 lysate, 635/667 nm fluorescence (AID 1150).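 Also: score pools 667 nm emission and signal to noise measuring lysate protein binding.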 To be noted: COS7 hTOR1A mutant lysate, 635 nm fluorescence, higher = more signal.
Assay [10] relates to Sonic hedgehog protein (Shh). The assay is described as follows: small-molecule binders of Shh protein, primary screen, biochemical, small-molecule microarray, 635/667 nm fluorescence (AID 1151).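 Also: Shh protein binding to compounds spotted on small-molecule microarray slides; score combines spot fluorescence intensity with signal-to-noise across triplicate slides.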 To be noted: small-molecule microarray binding, 635 nm fluorescence; higher = more signal.
The nature of assay [11]: E. coli DRC41 culture turbidity changes, primary screen, E. coli filamentation inducer project, strain DRC41, OD650, 48 h (AID 1152).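 Also: E. coli MC1000 strain DRC41 lacking acrAB efflux pump and sulA.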 As to conditions: E. coli DRC41 (acrAB sulA), higher = more signal, called active from +8 up or from −8 down.
Assay [12] in a line: small-molecule binders of probe aLefty1, primary screen, biochemical, small-molecule microarray, 635/667 nm fluorescence (AID 1153).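 Also: score merges spot fluorescence with signal-to-noise ratio from the scanned slide images.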 To be noted: higher = more signal.
Assay [13] is described as follows: PSAC antagonists in infected red cells, primary screen, cell-based, P. falciparum Indochina, OD700, 1 h (AID 1154). As to conditions: P. falciparum Indochina infected RBC osmotic lysis, higher = more signal, called active from +8 up or from −8 down.
A short description of assay [14]: PSAC antagonists in infected red cells, primary screen, cell-based, P. falciparum Indochina, OD700, 2 h (AID 1155).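 Also: lysis reports solute entry through the parasite surface anion channel PSAC; channel blockers reduce lysis of infected cells.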 To be noted: P. falciparum Indochina infected erythrocytes, osmotic lysis OD700; higher = more signal, called active from +8 up or from −8 down.
Assay [15] is described as follows: osmotic lysis modulators in infected erythrocytes, primary screen, PSAC antagonist project, cell-based, P. falciparum Indochina, OD700, 3 h (AID 1156). As to conditions: higher = more signal, called active from +8 up or from −8 down.
A short description of assay [16]: PSAC antagonists in infected red cells, primary screen, cell-based, P. falciparum Indochina, OD700, 18 h (AID 1157). To be noted: P. falciparum Indochina infected erythrocytes, osmotic lysis OD700, 18 h; higher = more signal, called active from +8 up or from −8 down.
A short description of assay [17]: modulators of S6 phosphorylation in cells, primary screen, cell-based, A549, cytoblot, luminescence, serum-stimulated (AID 1158).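 Also: serum-stimulated A549 lung adenocarcinoma cells; signal is phosphorylated S6 detected by cytoblot immunostaining with HRP secondary.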 To be noted: A549 phospho-S6 cytoblot, 5 h, higher = more signal.
In assay [18] the target is NADPH oxidase 2 (Homo sapiens) (UniProt P04839). The assay is described as follows: NOX2-dependent H2O2 signal modulators, primary screen, NOX inhibitor project, cell-based, HEK293-NOX2, PMA-stimulated, Amplex Red fluorescence (AID 1159). Also: test concentration not given here. As to conditions: 45 min, higher = more signal, called active from +8 up or from −8 down.
In assay [19] the target is NADPH oxidase 4 (Homo sapiens) (UniProt Q9NPH5). The assay is described as follows: NOX4-dependent H2O2 signal modulators, primary screen, NOX inhibitor project, cell-based, HEK293-NOX4, tetracycline-induced, Amplex Red fluorescence (AID 1160). To be noted: 45 min, higher = more signal, called active from +8 up or from −8 down.
Assay [20] has as its target NADPH oxidase 5 (Homo sapiens) (UniProt Q96PH1). The assay is described as follows: NOX5-dependent H2O2 signal modulators, primary screen, NOX inhibitor project, cell-based, HEK293-NOX5, Amplex Red fluorescence (AID 1161). To be noted: HEK293-NOX5, ionomycin, 45 min, higher = more signal.

Chain of NADPH oxidase 5 (Homo sapiens) (Q96PH1 whole entry, looked up): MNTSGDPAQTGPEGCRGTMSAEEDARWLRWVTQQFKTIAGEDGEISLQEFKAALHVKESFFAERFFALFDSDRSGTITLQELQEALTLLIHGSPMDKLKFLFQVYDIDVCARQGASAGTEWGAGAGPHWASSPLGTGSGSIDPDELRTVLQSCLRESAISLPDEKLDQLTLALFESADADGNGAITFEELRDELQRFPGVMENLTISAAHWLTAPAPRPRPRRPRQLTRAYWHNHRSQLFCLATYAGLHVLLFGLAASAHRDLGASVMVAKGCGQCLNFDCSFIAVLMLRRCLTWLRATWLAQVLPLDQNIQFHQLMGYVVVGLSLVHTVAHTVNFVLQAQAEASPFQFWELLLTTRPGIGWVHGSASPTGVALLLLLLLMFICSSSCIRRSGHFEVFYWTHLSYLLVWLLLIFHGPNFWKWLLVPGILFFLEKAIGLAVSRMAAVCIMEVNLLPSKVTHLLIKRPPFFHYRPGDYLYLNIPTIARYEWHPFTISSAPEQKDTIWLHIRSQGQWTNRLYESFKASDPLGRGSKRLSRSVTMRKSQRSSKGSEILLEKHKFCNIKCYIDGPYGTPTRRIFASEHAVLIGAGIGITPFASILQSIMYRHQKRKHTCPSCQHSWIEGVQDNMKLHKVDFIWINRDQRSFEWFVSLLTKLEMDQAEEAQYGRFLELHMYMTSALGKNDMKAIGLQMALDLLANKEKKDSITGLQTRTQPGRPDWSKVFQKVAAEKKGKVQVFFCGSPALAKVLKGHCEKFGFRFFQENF
Chain of NADPH oxidase 2 (Homo sapiens) (P04839 whole entry, looked up): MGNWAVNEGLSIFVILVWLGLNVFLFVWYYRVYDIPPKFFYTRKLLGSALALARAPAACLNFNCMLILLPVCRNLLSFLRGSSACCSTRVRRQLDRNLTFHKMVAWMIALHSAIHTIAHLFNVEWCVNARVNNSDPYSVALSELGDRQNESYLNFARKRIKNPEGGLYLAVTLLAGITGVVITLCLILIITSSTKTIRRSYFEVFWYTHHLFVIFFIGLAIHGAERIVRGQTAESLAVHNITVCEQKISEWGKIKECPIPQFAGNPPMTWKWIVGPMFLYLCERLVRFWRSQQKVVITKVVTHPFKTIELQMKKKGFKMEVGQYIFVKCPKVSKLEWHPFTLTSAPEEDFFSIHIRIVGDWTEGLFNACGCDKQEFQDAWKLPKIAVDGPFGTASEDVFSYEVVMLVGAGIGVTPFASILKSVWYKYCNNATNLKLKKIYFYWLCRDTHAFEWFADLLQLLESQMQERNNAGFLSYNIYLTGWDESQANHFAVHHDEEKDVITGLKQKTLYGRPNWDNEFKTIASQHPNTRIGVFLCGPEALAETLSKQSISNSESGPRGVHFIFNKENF
Chain of Torsin-1A (Homo sapiens) (O14656 whole entry, looked up): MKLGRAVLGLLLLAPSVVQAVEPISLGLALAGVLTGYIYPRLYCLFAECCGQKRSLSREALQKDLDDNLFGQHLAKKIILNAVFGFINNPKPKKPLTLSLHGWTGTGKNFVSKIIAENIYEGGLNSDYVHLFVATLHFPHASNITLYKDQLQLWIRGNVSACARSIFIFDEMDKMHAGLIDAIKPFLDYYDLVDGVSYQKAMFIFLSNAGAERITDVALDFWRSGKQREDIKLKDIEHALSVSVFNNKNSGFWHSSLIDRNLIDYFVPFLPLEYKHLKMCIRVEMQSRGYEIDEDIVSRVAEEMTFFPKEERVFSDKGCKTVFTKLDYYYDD
Chain of NADPH oxidase 4 (Homo sapiens) (Q9NPH5 whole entry, looked up): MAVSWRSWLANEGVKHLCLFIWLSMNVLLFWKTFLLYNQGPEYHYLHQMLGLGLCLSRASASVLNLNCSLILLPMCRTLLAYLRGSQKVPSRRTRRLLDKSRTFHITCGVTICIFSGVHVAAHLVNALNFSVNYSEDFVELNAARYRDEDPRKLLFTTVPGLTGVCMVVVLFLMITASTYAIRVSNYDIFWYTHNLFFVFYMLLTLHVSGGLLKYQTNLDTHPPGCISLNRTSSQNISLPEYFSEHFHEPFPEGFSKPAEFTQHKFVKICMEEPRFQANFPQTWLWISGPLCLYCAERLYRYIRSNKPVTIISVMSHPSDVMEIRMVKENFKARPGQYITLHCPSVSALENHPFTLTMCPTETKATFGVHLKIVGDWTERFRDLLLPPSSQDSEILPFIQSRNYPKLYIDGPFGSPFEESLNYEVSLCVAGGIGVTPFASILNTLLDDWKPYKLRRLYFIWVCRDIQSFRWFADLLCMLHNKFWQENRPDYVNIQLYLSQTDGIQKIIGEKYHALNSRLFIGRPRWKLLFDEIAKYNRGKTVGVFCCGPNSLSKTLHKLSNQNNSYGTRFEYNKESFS
Chain of Streptavidin (Streptomyces avidinii) (P22629 whole entry, looked up): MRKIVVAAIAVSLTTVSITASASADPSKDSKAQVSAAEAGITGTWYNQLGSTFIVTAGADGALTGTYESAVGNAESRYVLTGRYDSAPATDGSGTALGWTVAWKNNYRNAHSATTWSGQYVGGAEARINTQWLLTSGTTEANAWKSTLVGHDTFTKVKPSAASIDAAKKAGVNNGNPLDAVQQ

Consider `CCOC(=O)CCN1C(=O)[C@H]2[C@@H]3C(=CC[C@H]2C1=O)C(=O)[C@H]1O[C@H]1[C@H]3O`, for which the composite z-score in [1] was -0.544; in assay [6], -0.7; in [7], -0.253; in assay [8] it was -0.47; in assay [9], 0.914; in assay [10], -0.87. Moreover, the composite z-score in [12] is -0.284. Also, the z-score in assay [2] is -5.94 (inactive); in assay [3] it was 0.737 (inactive); in assay [4], 0.79 (inactive); in [5] it was 28.7 (active); in assay [11] it was 0.244 (inactive); in assay [13], 3.05 (inactive). Further, the z-score in [14] was 0.673 (inactive); in [15], 0.587 (inactive); in assay [16], 0.254 (inactive); in assay [17], 0.642; in [18] it was 0.955 (inactive); in assay [19], 0.35 (inactive). In assay [20], the z-score was found to be 0.38.

With `O=C(NN=C1C[C@@H](O)[C@@H](O)[C@@H]2[C@@H]3C(=O)N(Cc4ccccc4)C(=O)[C@@H]3CC[C@H]12)OCc1ccccc1`, the composite z-score in assay [1] is -0.014; in assay [6], -0.0198; in [7], 0.0406; in assay [8], 0.726; in [9] it was 0.983; in assay [10], 1.06. Further, the composite z-score in [12] is -0.279. Moreover, the z-score in assay [2] was -0.575 (inactive); in assay [3] it was -0.281 (inactive); in [4], 0.0628 (inactive); in assay [5], 0.401 (inactive); in [11] it was -0.202 (inactive); in assay [13], 0.464 (inactive). Besides, the z-score in [14] was -1.04 (inactive); in [15], -0.999 (inactive); in assay [16], -1.46 (inactive); in assay [17], -0.276; in [18], 1.49 (inactive); in assay [19], 0.638 (inactive). Besides, in assay [20], the z-score is -0.0528.

Take `CON(C)C(=O)c1nnc2c(n1)[nH]c1ccccc12`: the composite z-score was 0.0269 in assay [1]; 0.153 in assay [6]; -0.101 in assay [7]; 0.275 in [8]; 0.333 in [9]; 0.928 in assay [10]. Further, in assay [12], the composite z-score is -0.161. Further, the z-score was 0.569 (inactive) in assay [2]; 0.555 (inactive) in assay [3]; 0.198 (inactive) in [4]; 0.275 (inactive) in assay [5]; -0.398 (inactive) in [11]; 1.61 (inactive) in assay [13]. The z-score was 0.235 (inactive) in assay [14]; -0.322 (inactive) in [15]; 0.0008 (inactive) in [16]; -0.133 in assay [17]; 1.04 (inactive) in assay [18]; 0.103 (inactive) in assay [19]. In addition, the z-score in [20] stood at 0.836.

Take `CC(CCN1CCCCc2nc(C)c(C)cc21)=NO[C@@H](C)c1cc(-c2c(C)cc(C)cc2C)no1`: the composite z-score in assay [1] was -0.525; in [6] it was -1.23; in [7] it was -0.211; in [8] it was -1.18; in assay [9], -0.956; in assay [10], -0.235. Also, in [12], the composite z-score is -0.196. For the same compound, the z-score in [2] was -3.04 (inactive); in assay [3], -0.425 (inactive); in assay [4], 1.9 (inactive); in assay [5], 1.02 (inactive); in assay [11], 0.393 (inactive); in assay [13], 3 (inactive). For the same compound, the z-score was 0.49 (inactive) in assay [14]; 1.54 (inactive) in [15]; 0.588 (inactive) in assay [16]; 0.13 in assay [17]; -1.79 (inactive) in [18]; -0.125 (inactive) in assay [19]. In addition, the z-score in assay [20] was -2.5.
